Source: PMC5540273 (PLoS ONE, 2017)

How the values were obtained:
Conditions in all cases: concentration: 1 μM, replicates: in singlicate; n = 1
PLK2 = test system: PLK2
PLK3 = test system: PLK3
PLK4 = test system: PLK4
PRKCD = test system: PRKCD
PRKCE = test system: PRKCE
PRKCH = test system: PRKCH
PRKCI = test system: PRKCI
PRKCQ = test system: PRKCQ
PRKD1 = test system: PRKD1
PRKD2 = test system: PRKD2
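Note: KINOMEscan kinase panel screen.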

Row | SMILES | %Inh (PLK2) | %Inh (PLK3) | %Inh (PLK4) | %Inh (PRKCD) | %Inh (PRKCE) | %Inh (PRKCH) | %Inh (PRKCI) | %Inh (PRKCQ) | %Inh (PRKD1) | %Inh (PRKD2)
1 | Cc1ccc(-c2ccc3occ(-c4ccc(S(C)=O)cc4)c3c2)nn1 (stereo not shown) | 0% | 0% | 2% | 1% | 0% | 0% | 0% | 13% | 30% | 9%
2 | CC(C)c1nc(-c2cccc(NS(=O)(=O)c3c(F)cccc3F)c2)c(-c2ccnc(Nc3ccc(N4CCOCC4)nc3)n2)s1.Cl [GSK1723980] | 0% | 0% | 100% | 0% | 0% | 2% | 20% | 27% | 93.9% | 99.4%
3 | CC(C)c1nc(-c2ccc(F)c(NS(=O)(=O)c3c(F)cccc3F)c2)c(-c2ccnc(Nc3ccc(N4CCOCC4)nc3)n2)s1 [GSK1804250] | 0% | 0% | 99.8% | 8% | 7% | 21% | 39% | 0% | 93.6% | 99.4%
4 | O=C1NC(=O)C(c2ccccc2Cl)=C1Nc1cccc(Cl)c1 [SB-342409] | 0% | 0% | 0% | 0% | 42% | 0% | 9% | 100% | 0% | 0%
5 | Fc1cc(Cl)ccc1Nc1ccnc2cc(-c3ccc(CN4CCSCC4)o3)ccc12 [GW560106] | 0% | 0% | 97.6% | 14% | 13% | 21% | 23% | 0% | 24% | 19%
6 | COc1cc(Nc2ccnc3cc(-c4ccncc4)ccc23)cc(OC)c1OC.Cl [GW494610] | 0% | 0% | 0% | 13% | 25% | 16% | 0% | 0% | 19% | 24%
7 | Nc1ncc(-c2cn[nH]c2)c2scc(-c3ccc4c(c3)CCN4C(=O)Cc3ccccc3)c12 [GSK2593067] | 17% | 0% | 0% | 0% | 0% | 16% | 32% | 17% | 0% | 0%
8 | O=C(O)C(F)(F)F.O=c1[nH]ccc2nc(N[C@@H]3CCNC3)nc(Nc3ccc4c(c3)S(=O)(=O)CC4)c12 [GSK2181306] | 5% | 0% | 97.4% | 99.1% | 97.9% | 92.9% | 78% | 53% | 92.1% | 96.2%
9 | CN(C)c1ncnc2nc[nH]c12 [SKF-31736] | 20% | 30% | 1% | 0% | 3% | 0% | 0% | 0% | 0% | 0%
10 | Cc1ccc(O)cc1Nc1ccnc2ccc(C(C)(C)C)cc12 [GW856805] | 29% | 15% | 27% | 17% | 31% | 3% | 39% | 0% | 0% | 13%
11 | Nc1ncnc2scc(-c3ccc(NC(=O)Cc4cc(F)ccc4F)cc3)c12.O=C(O)C(F)(F)F [SB-731254-M] | 66% | 47% | 35% | 27% | 2% | 34% | 43% | 3% | 0% | 0%
12 | O=C(O)C(F)(F)F.O=c1[nH]ccc2nc(N[C@@H]3CCNC3)nc(Nc3cc(Cl)cc(Cl)c3)c12 [GSK2188764] | 26% | 16% | 81% | 99.6% | 100% | 97.4% | 85% | 95.1% | 82% | 93.4%
13 | Cc1ccc(Nc2ccnc(Nc3ccc(C)c(F)c3)n2)cc1O.Cl [GW582868] | 0% | 3% | 0% | 0% | 6% | 0% | 25% | 0% | 0% | 0%
14 | NCCC(NC(=O)c1cc(Br)c(-c2ccnc3[nH]ccc23)s1)c1ccccc1.O=C(O)C(F)(F)F.O=C(O)C(F)(F)F (stereo not shown) [GSK1307810] | 28% | 35% | 19% | 99.6% | 98.1% | 98.3% | 0% | 90% | 0% | 31%
15 | CN(C)CCOc1ccc(-c2cc(-c3ccc(Cl)c(O)c3)c(-c3ccncc3)[nH]2)cc1.Cl.Cl [SB-684387] | 4% | 11% | 31% | 0% | 26% | 2% | 14% | 3% | 14% | 2%
16 | O=C(Nc1n[nH]c2nc(-c3ccccc3O)ccc12)C1CC1 [SB-711880] | 0% | 0% | 0% | 25% | 0% | 0% | 27% | 0% | 0% | 5%
